Cell viability data for 63 compounds are collected here from the supplement of paper PMC11150407.

Screen size: about 3,000 compounds; about 45 (2%) showed an effect of 50% or more. This is one part of a sample in which strong results are shown more often than they occur.

This experiment has as its system MOLM1 and UCSD/AML1 (averaged). Nature of the experiment: cell viability relative to DMSO control (POC); higher = less growth inhibition. As to conditions: 1 µM; 72 h. The procedure: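 Primary viability screen in the 3q26 EVI1-high AML cell lines MOLM1 and UCSD/AML1, compounds at 1 uM for 72 h. ATP CellTiter-Glo read-out given as percent viable over DMSO control (POC), averaged over duplicates. This mapping covers the TimTec NDL-3000 natural derivative library, whose compounds are identified by TimTec catalogue codes (ST...).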
The term cell viability denotes a read-out of living cells in per cent, often relative to untreated cells. With `N#CC1=C(N)Oc2[nH]c(=O)[nH]c(=O)c2C1c1ccccc1F` (stereo not drawn), the cell viability is 94.3%. To `COc1cccc(C=Nc2ccc3cc4ccc(N=Cc5cccc(OC)c5O)cc4nc3c2)c1O` belongs 2.39%. To `COc1ccc(C(NS(=O)(=O)c2ccc(C)cc2)c2nccc3cc(OC)c(OC)cc23)cc1OC` (stereo not drawn) belongs 98.4%; to `O=C(/C=C/c1ccccc1)c1ccc(O)cc1`, 2.68%. To `O=C(O)/C=C/c1c(Cl)cccc1Cl` belongs 94.6%; to `COc1ncnc2nc[nH]c12`, 100%; to `Cc1ccc(-n2c(SCc3cccc(Cl)c3)nc3c(=O)[nH]cnc32)cc1`, 114%. As for `Cc1ccc2occc(=O)c2c1`, the cell viability was 100%.

In the case of `COc1ccc(/C=C2\Oc3ccc(Br)cc3C2=O)cc1`, the cell viability was determined as 97.7%. To `CC1CCc2nc(S[C@H]3CC(=O)[C@@H]4OC[C@H]3O4)nc(C(F)(F)F)c2C1` (stereo partly drawn) belongs 39.9%.

Take `COc1ccc(/C=C/C(=O)Oc2ccc(C(C)C)cc2)c(OC)c1`: the cell viability is 101%. As for `O=C(CCNc1cccc(Cl)c1)c1cc2ccccc2oc1=O`, the cell viability came out at 115%. To `COc1ccc(/C=C2\CCc3ccccc3C2=O)cc1` belongs 94%.

As for `O=C(N/N=C\c1cc(Br)cc(Br)c1OC(=O)c1cccc(F)c1)c1ccc2c(c1)OCO2`, the cell viability turned out to be 64.1%. `Cc1ccc(-n2c(SCc3cn4ccccc4n3)nc3c(=O)[nH]cnc32)cc1`: the cell viability amounted to 98.3%.

`CCOC(=O)CSc1nc2c(c(=O)[nH]c(=O)n2C)n1Cc1cccc(C)c1`: the cell viability is 100%. For `COc1cc(C(=O)NCc2ccc3c(c2)OCO3)c(Br)c(OC)c1OC`, the cell viability came out at 105%. To `C=C(C)C1CCC2(C)CCC3(C)C(CCC4C5(C)CCC(OC(C)=O)C(C)(C)C5CCC43C)C12` (stereo not drawn) belongs 102%; to `COCCOC(=O)c1c(C)n(CCOC23CC4CC(CC(C4)C2)C3)c2c1cc(O)c1ccccc12`, 81.2%; to `O=[N+]([O-])C1=Cc2ccccc2OC1c1ccc2c(c1)OCO2` (stereo not drawn), 2.67%.

On to `Cc1cc(C)c(NC(=O)Cn2c(=O)cc(C(=O)N3CCCCC3)c3ccccc32)c(C)c1`, for which the cell viability was 99.4%. Turning to `Cc1cc2c(C(C)C)c(O)c(O)c(C=NCCN3CCN(C)CC3)c2c(O)c1-c1c(C)cc2c(C(C)C)c(O)c(O)c(C=NCCN3CCN(C)CC3)c2c1O`, the cell viability worked out at 98.8%. To `CCn1c2ccccc2c2cc(/C=N/NC(=O)c3cc(OC)c(OC)c(OC)c3)ccc21` belongs 10.7%; to `CCN(CC)c1ccc2[nH]c3c(C(N)=O)cc(=O)c(=O)c=3oc2c1`, 3.99%. The value for `CCOC(=O)CCc1ccc2c(c1)NC(=O)CC2` was 91.8%; that for `O=C(Cn1c(=O)cc(C(=O)N2CCCCC2)c2ccccc21)Nc1ccc(F)cc1` was 89.9%; that for `COc1ccc(C(=O)c2sc(Nc3ccc(F)cc3)nc2N)cc1OC` was 101%. Take `O=C(O)/C=C/c1ccc(Cl)c(Cl)c1`: the cell viability is 97.8%. The value for `COC(=O)c1c(C)n(CCOc2ccc(F)cc2)c2ccc(O)cc12` was 96.9%.

For the compound `COc1ccc(-c2cc(C(F)(F)F)nc(SC3CC(O)C4OCC3O4)n2)cc1OC` (stereo not drawn), the cell viability turned out to be 98.4%.

With `COc1ccc(C(=O)/C=C2\C(=O)Nc3ccccc32)cc1OC`, the cell viability was 52.3%.

On to `CCCCCC1CCC(=O)N1CCN=Cc1c(O)c(O)c(C(C)C)c2cc(C)c(-c3c(C)cc4c(C(C)C)c(O)c(O)c(C=NCCN5C(=O)CCC5CCCCC)c4c3O)c(O)c12` (stereo not drawn), for which the cell viability stood at 86.9%. The value for `Cc1ccc(C)c(NC(=O)CN2CCN(Cc3cc(=O)oc4cc(C)ccc34)CC2)c1` was 98.3%.

As for `O=C(/C=C/c1cccc(Cl)c1)c1ccc(OC(=O)c2cccc([N+](=O)[O-])c2)cc1`, the cell viability turned out to be 102%. On to `O=C1CC(n2c(=O)oc3ccccc32)C2COC1O2` (stereo not drawn), for which the cell viability amounted to 14.7%. To `O=C(Nc1c(C(=O)Nc2ccccc2)c2ccccc2n(Cc2ccc(F)cc2)c1=O)c1ccccc1` belongs 94.1%. To `CCOC(=O)c1ccc2[nH]c(=O)c(Cc3ccccc3)c(O)c2c1` belongs 97.9%. Consider `CCOC(=O)N1CCc2[nH]c3ccc(Cl)cc3c2C1`, for which the cell viability came to 89.6%. The value for `COc1cc(C(=O)NC(C(=O)O)C(C)C)cc(OC)c1OC` (stereo not drawn) was 103%. To `CCCCCOc1ccc(C2=NOC(=O)/C2=C\c2cc(Cl)ccc2O)cc1` belongs 92.3%; to `COc1ccc2c(=O)cc(C(Cl)(Cl)Cl)oc2c1`, 5.13%; to `C=CCN(C(=O)CSc1nc2c(=O)[nH]cnc2n1-c1ccccc1)c1ccccc1`, 98%. To `O=C(CSc1nc2c(=O)[nH]cnc2n1-c1ccccc1)NC1CCCC1` belongs 91.7%; to `CCOC(=O)[C@H]1CCC(=O)N1`, 17.6%; to `O=c1cc(-c2ccccc2Cl)oc2c(Br)cc(Cl)cc12`, 112%.

Consider `COc1cc(C(=O)N2CCCc3cccc(OCCNC(C)=O)c32)cc(OC)c1OC`, for which the cell viability was 98.7%. To `COc1ccc2c(O)c([N+](=O)[O-])c(=O)oc2c1` belongs 105%; to `COc1ccc(OC)c(NC(=O)c2cc(OC)c(OC)c(OC)c2)c1`, 85.9%. Regarding `COc1cc(C2C(C#N)=C(N)Oc3n[nH]c(C)c32)ccc1O` (stereo not drawn), the cell viability is 110%. Take `Cc1ccc2oc(C(Cl)(Cl)Cl)cc(=O)c2c1`: the cell viability was found to be 26.6%.

On to `COc1ccc(-c2cc(=O)c3ccccc3o2)c(OC)c1`, for which the cell viability was determined as 113%. The value for `COc1ccc(-c2cc(-c3ccc4c(c3)OCO4)[nH]c(=O)c2C#N)cc1` was 97.1%; that for `CCOC(=O)c1sc(NC(=O)/C=C/c2ccccc2)c(C(=O)OCC)c1C` was 96%. For `O=C(/C=C/c1ccc([N+](=O)[O-])cc1)NCc1ccc2c(c1)OCO2`, the cell viability stood at 97%. The value for `CCC(O)/N=C/c1c(O)c(O)c(C(C)C)c2cc(C)c(-c3c(C)cc4c(C(C)C)c(O)c(O)c(/C=N/C(O)CC)c4c3O)c(O)c12` (stereo not drawn) was 88.9%; that for `O=C1CC(n2nnnc2-c2ccccc2Cl)C2COC1O2` (stereo not drawn) was 64.4%. To `Cc1cc2c(C(C)C)c(O)c(O)c(/C=N/N3CCN(C)CC3)c2c(O)c1-c1c(C)cc2c(C(C)C)c(O)c(O)c(/C=N/N3CCN(C)CC3)c2c1O` belongs 4.5%; to `CCOC(=O)c1c(CSCc2ccccc2)n(-c2ccccc2)c2cc(Br)c(OC)cc12`, 110%; to `COc1ccc(/C=C/C(=O)N2CCc3c([nH]c4ccccc34)C2c2ccc(OC)cc2)cc1` (stereo not drawn), 90.2%.

Regarding `O=c1cc(C(Cl)(Cl)Cl)oc2ccc(Cl)cc12`, the cell viability is 7.16%. To `COc1cc(C(=O)N2CCOCC2)cc(OC)c1OC` belongs 98.2%; to `O=c1cc(-c2ccc(Br)cc2)oc2ccc(Cl)cc12`, 96%; to `COc1cc(N(C(C)=O)C2OC(COC(C)=O)C(OC(C)=O)C(OC(C)=O)C2OC(C)=O)c(OC)c2c(C)cc(C)nc12` (stereo not drawn), 98.5%.
